A selection: hits, their analogues and other compounds. The true share with any hit is near 9.2%.
FLuc modulator: firefly luciferase modulation, counter-screen for miR-21 project. purified FLuc, Km substrates, luminescence inhibition. Potency, µM (series often up to 57.5 µM), for the others: at the highest dose activity change, negative = inhibition, hits mostly inhibitors. 6.9% of 360,000 active. AID 588342;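 note: plate controls were vehicle for no effect and reference inhibitor for full effect; nearly all actives have a fitted effect of over 55% in size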
Target sequence (P08659 whole entry, looked up): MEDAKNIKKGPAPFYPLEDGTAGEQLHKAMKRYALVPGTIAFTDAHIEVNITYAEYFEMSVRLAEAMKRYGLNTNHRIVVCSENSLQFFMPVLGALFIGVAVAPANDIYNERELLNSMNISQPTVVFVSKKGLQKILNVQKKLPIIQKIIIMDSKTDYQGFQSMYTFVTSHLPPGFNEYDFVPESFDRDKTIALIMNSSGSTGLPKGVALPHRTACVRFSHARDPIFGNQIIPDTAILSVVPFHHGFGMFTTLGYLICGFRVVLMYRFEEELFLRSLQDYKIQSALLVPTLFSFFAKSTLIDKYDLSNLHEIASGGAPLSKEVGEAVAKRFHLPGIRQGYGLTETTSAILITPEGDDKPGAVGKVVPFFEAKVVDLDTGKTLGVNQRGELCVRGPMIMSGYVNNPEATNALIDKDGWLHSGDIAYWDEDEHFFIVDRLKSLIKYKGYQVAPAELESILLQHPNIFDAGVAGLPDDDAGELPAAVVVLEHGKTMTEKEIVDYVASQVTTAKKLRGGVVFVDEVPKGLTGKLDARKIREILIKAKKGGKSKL
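Purified P. pyralis luciferase, 10 nM final, with Km-level 10 uM D-luciferin and 10 uM ATP in 50 mM Tris acetate pH 7.5, 10 mM Mg acetate, 0.01% Tween-20, 0.05% BSA; 6-point qHTS titration about 60 µM downward; luminescence read.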
ELG1 genotox: induces genotoxicity in HEK293T cells with luciferase-tagged ELG1; HEK293T ELG1-luciferase reporter, luminescence, 16 h; Potency, µM (top dose mostly 46 µM), for inactives: top-dose activity change, positive = activation, hits mostly activators; 1.3% of 330,000 active; AID 504466; note: % of control where 0% means no effect; nearly all actives have a fitted effect of over 60% in size
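HEK293T cells expressing luciferase-tagged ELG1 were exposed to compound or DMSO vehicle for 16 hr at 37 °C and 5% CO2. Luciferase activity was then measured with ONE-Glo after 30 min at room temperature.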
ELG1 repair inh: ELG1-dependent DNA repair inhibition. HEK293T ELG1-luciferase reporter, luminescence, 16 h; DNA damage induced by 5-fluorouridine. Potency, µM (doses to about 46.1 µM), for inactives: at the top dose activity change, negative = inhibition, usual class: inhibitors. 2.3% of 330,000 active; note: % is set by controls: 0 for no effect and ±100 for the full control effect; nearly all actives have a fitted effect of over 55% in size
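Luminescence from the luciferase reporter, measured 30 min after ONE-Glo reagent at room temperature, was the read-out. Beforehand, 2,000 cells per well were exposed for 16 hr at 37 °C to 5-fluorouridine together with compound or vehicle.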
SMN2 splice up: enhancers of SMN2 splice variant expression. 2.8% of 210,000 active. HEK293 SMN2-luciferase splicing reporter, luminescence, 30-36 h. Potency, µM (top dose mostly 46.1 µM), for the others: top-dose activity change, positive = activation, actives largely listed as activators; note: % of control where 0% means no effect; nearly all actives have a fitted effect of over 55% in size
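qHTS luciferase splicing reporter: luminescence rises when SMN2 exon 7 is included in transfected HEK293 cells. Compound exposure lasted 30-36 h at 37C, with 4.5 mM final sodium butyrate as control, followed by a ONE-Glo read.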
Rab9 promoter act: Rab9 promoter activation; 2.8% of 320,000 active; Huh7 Rab9 promoter-luciferase reporter, luminescence, 24 h; Potency, µM (titrated, usually from 9.22 µM), for the others: at the highest dose activation, negative = inhibition, usual class: activators; note: % of control where 0% means no effect; nearly all actives have a fitted effect of over 60% in size
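Using Huh7 cells stably transfected with Rab9 promoter–luciferase, compounds were incubated 24 h at 37 °C, 5% CO2; luciferase luminescence was read 10 min after reagent addition.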
NPC1 prom act: activates the NPC1 promoter; Huh7 NPC1 promoter luciferase reporter, 24 h; Potency, µM (doses to about 9.22 µM), for the others: at the highest dose activation, actives largely listed as activators; 2.4% of 320,000 active; AID 485313; note: % of control where 0% means no effect; nearly all actives have a fitted effect of over 60% in size
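Stably transfected Huh7 (NPC1 promoter→luciferase), 1500 cells/well in Opti-MEM + 10% FBS, 2 h settle, then compound 24 h at 37 °C. Luminescence after 10 min with Amplite reagent.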
Active calls of the source: *; [ ] = dose if it differs, or a comment. Calls come from the whole dose curve; as a rule, active = well fitted curve in the direction sought with a large enough effect; inconclusive = small, poorly fitted or top-dose-only effect, or another doubt; inactive = no such curve, though single readings can be large; an effect the other way counts as inactive or inconclusive. Potency is the fitted concentration of half-maximal effect.

Results for CC(C)c1nc2sc3c(NCc4ccccc4)ncnc3c2c2c1COC(C)(C)C2 ?
FLuc modulator: 1.4%; ELG1 genotox: 10.7%; ELG1 repair inh: inconclusive; SMN2 splice up: -17.4%; Rab9 promoter act: -12.4%; NPC1 prom act: -4.4%

What do the screens show for `CCCNC(=O)c1oc2ccc3c(c2c1C)C(O)CC(C)(C)O3` (configuration not stated)?
FLuc modulator: -8.3%; ELG1 genotox: 8.9%; ELG1 repair inh: inconclusive; Rab9 promoter act: 19.7%; NPC1 prom act: 7.4%

How did Cc1ccc(NC(=O)COc2ccccc2C(=O)Nc2ccccc2)cc1Cl do in these assays?
FLuc modulator: inconclusive; ELG1 genotox: 1.2%; ELG1 repair inh: 16.4µM*; SMN2 splice up: -9.4%[1.84 µM]; Rab9 promoter act: -3.3%; NPC1 prom act: 4.5%

How did CC(C)(C)c1ccc(Cn2nnc3c(=O)[nH]c(C4CCN(C(=O)c5ccco5)CC4)nc32)cc1 do in these assays?
FLuc modulator: 0.2%; ELG1 genotox: -1.9%; ELG1 repair inh: 10.3µM*; Rab9 promoter act: -0.8%; NPC1 prom act: -0.6%

Results for O=C(COC(=O)c1cccs1)NCCC1=CCCCC1 ?
FLuc modulator: 19µM*; ELG1 genotox: -0.9%; ELG1 repair inh: 8.5%; SMN2 splice up: inconclusive; Rab9 promoter act: 8.2%; NPC1 prom act: -1.4%

What do the screens show for `COc1ccc(-c2cc(C(=O)Nc3ccccc3SC)no2)cc1`?
FLuc modulator: -0.5%; ELG1 genotox: 5.5%; ELG1 repair inh: inconclusive; SMN2 splice up: 7.2%; Rab9 promoter act: 25.4%; NPC1 prom act: 4.6%

Results for O=C(NNS(=O)(=O)c1ccc([N+](=O)[O-])cc1)C(=O)Nc1cccc(C(=O)O)c1 ?
FLuc modulator: 16.9µM*; ELG1 genotox: 4.1%; ELG1 repair inh: 23.0%; Rab9 promoter act: 11.0%; NPC1 prom act: 1.3%

What do the screens show for `COc1ccc(-n2ncc3c(Nc4cccc(C)c4)ncnc32)cc1`?
FLuc modulator: 10.7µM*; ELG1 genotox: inconclusive; ELG1 repair inh: inconclusive; SMN2 splice up: inconclusive; Rab9 promoter act: 3.98µM*; NPC1 prom act: 2.82µM*

How did CC(=O)Oc1ccccc1C(=O)O do in these assays?
SMN2 splice up: 20.1%; Rab9 promoter act: 2.2%[46.1 µM]; NPC1 prom act: 0.3%[46.1 µM]

How did O=C(CSc1nc(-c2ccc(F)cc2)[nH]c1-c1ccc(F)cc1)Nc1ccc2c(c1)OCCO2 do in these assays?
FLuc modulator: inconclusive; SMN2 splice up: -1.1%

How did Cc1ccc2oc(=O)c3cc(C(=O)Nc4cccc(C#N)c4)sc3c2c1 do in these assays?
FLuc modulator: 0.2%; SMN2 splice up: 10.0%

Results for COc1ccc(-c2cc(C(F)(F)F)n3ncc(C(=O)N4CCc5ccccc5C4)c3n2)cc1 ?
FLuc modulator: 4.6%; ELG1 genotox: -7.8%; ELG1 repair inh: 11.6µM*; Rab9 promoter act: -7.4%; NPC1 prom act: -9.7%

Results for CCSc1nnc(SCC(=O)c2c(N)n(C)c(=O)n(C)c2=O)s1 ?
FLuc modulator: -4.4%; ELG1 genotox: -2.1%; ELG1 repair inh: -17.3%; Rab9 promoter act: -6.1%; NPC1 prom act: -1.8%

Results for COc1ccc(-c2noc(-c3ccco3)n2)cc1OC ?
FLuc modulator: 7.57µM*; SMN2 splice up: 12.6µM*

Results for O=C(CSc1nnc(-c2ccncc2)n1-c1ccccc1)NC1CC1 ?
FLuc modulator: 1.0%; ELG1 genotox: 2.3%; ELG1 repair inh: 13.0%; Rab9 promoter act: 2.4%; NPC1 prom act: -1.6%

What do the screens show for `CC(C)=CCN1CCN(Cc2cn[nH]c2C2CCCCC2)CC1CCO` (configuration not stated)?
FLuc modulator: 0.6%; ELG1 genotox: -0.6%; ELG1 repair inh: 5.6%; Rab9 promoter act: -4.5%; NPC1 prom act: -1.2%

Results for O=C(O)CCN1C(=O)/C(=C\c2ccncc2)SC1=S ?
FLuc modulator: -16.5%; ELG1 genotox: 8.0%; ELG1 repair inh: 12.6%; SMN2 splice up: -4.5%; Rab9 promoter act: -2.2%; NPC1 prom act: -7.3%

What do the screens show for `O=C(COc1ccccc1[N+](=O)[O-])NCCCN1CCCC1=O`?
FLuc modulator: 0.0%; ELG1 genotox: -2.4%; ELG1 repair inh: 20.0%; Rab9 promoter act: -4.0%; NPC1 prom act: -2.9%

What do the screens show for `CCN(CC)CCN(C(=O)c1cc2c(ccc3ccccc32)oc1=O)c1nc2cc3c(cc2s1)OCCO3`?
FLuc modulator: -7.8%; ELG1 genotox: 18.3µM*; ELG1 repair inh: inconclusive; Rab9 promoter act: 11.9%; NPC1 prom act: 11.3%

Results for CCOc1ccc(/C=C2\NC(=S)NC2=O)cc1 ?
FLuc modulator: 16.9µM*; ELG1 genotox: -0.4%; ELG1 repair inh: -8.3%; Rab9 promoter act: -7.0%; NPC1 prom act: -1.2%

How did Cc1c(C(=O)Nc2nnc(C(F)(F)F)s2)oc2ccccc12 do in these assays?
FLuc modulator: 10.7µM*; ELG1 genotox: 7.6%; ELG1 repair inh: -5.9%; SMN2 splice up: -14.2%; Rab9 promoter act: inconclusive; NPC1 prom act: inconclusive

How did COc1cc2c(cc1NC(=O)CN(C)Cc1ccc(OC)c(OC)c1)oc1ccccc12 do in these assays?
FLuc modulator: -12.1%; ELG1 genotox: -11.9%; ELG1 repair inh: 14.6µM*; Rab9 promoter act: -12.6%; NPC1 prom act: -20.3%

What do the screens show for `Cc1nn2c3c(cnc2c1-c1ccccc1)C(=O)CCC3`?
FLuc modulator: 15.1µM*; ELG1 genotox: inconclusive; ELG1 repair inh: inconclusive; SMN2 splice up: -1.3%; Rab9 promoter act: inconclusive; NPC1 prom act: inconclusive

What do the screens show for `Cc1cc(=O)[nH]c(SCC(=O)N2CCN(S(=O)(=O)c3ccccc3)C2)n1`?
FLuc modulator: -4.4%; ELG1 genotox: 2.9%; ELG1 repair inh: -9.1%; SMN2 splice up: -8.9%; Rab9 promoter act: -5.0%; NPC1 prom act: -3.8%

What do the screens show for `O=c1c2ccccc2nnn1CSc1nc2ccccc2[nH]1`?
FLuc modulator: 15.1µM*; ELG1 genotox: inconclusive; ELG1 repair inh: inconclusive; SMN2 splice up: 25.1µM*; Rab9 promoter act: 2.82µM*; NPC1 prom act: 3.55µM*

Results for COc1ccccc1C(=O)N/N=C/C(C)=C/c1ccccc1 ?
FLuc modulator: 9.53µM*; ELG1 genotox: 14.4%; ELG1 repair inh: inconclusive; Rab9 promoter act: 14.7%; NPC1 prom act: inconclusive

What do the screens show for `COC(=O)c1ccc(CSC2=NC[C@@H]3[C@@H]4C(=O)N(Cc5ccccc5)C(=O)[C@@H]4[C@](C)(C(=O)OC)N23)cc1`?
ELG1 genotox: -10.4%; ELG1 repair inh: -0.4%

Results for Cc1ccc(/C=C2\Oc3cc(OCC(=O)NN)ccc3C2=O)o1 ?
FLuc modulator: 2.13µM*; ELG1 genotox: 0.2%; ELG1 repair inh: 12.0%; Rab9 promoter act: -5.1%; NPC1 prom act: 0.7%
